# In PubChem BioAssay (EPA / NIEHS):
# Inconclusive results are not listed. The source made the active and inactive calls. How the source made its calls: active means hit-call score of the fitted dose curve at least 0.9, where 1 is the maximum; inconclusive means response in the unintended direction; inactive means score below 0.9.
# Legend:
# [1] = biological target: human Protein Tyrosine Phosphatase Non-receptor Type 1 (PTPN1), PTPN1 (gene 5770) (UniProt P18031); experiment: NVS_ENZ_hPTPN1: NovaScreen (NVS) Enzymatic Assay for human Protein Tyrosine Phosphatase Non-receptor Type 1 (PTPN1) (AID 2283201)
# How it was run: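 Chemicals were first tested in duplicate at 25 uM, and those passing threshold went on to singleton concentration series topping at 50 uM. Recombinant enzyme, specific substrate, product separated by mobility shift, fluorescence read at 1.33 h; activity loss relative to DMSO.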
# [2] = biological target: Tyrosine-protein phosphatase non-receptor type 11 (Homo sapiens) (UniProt Q06124); experiment: NVS_ENZ_hPTPN11: NovaScreen (NVS) Enzymatic Assay for human Protein Tyrosine Phosphatase Non-receptor Type 11 (PTPN11) (AID 2283202)
# How it was run: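 Compounds first tested in duplicate at 25 uM; those reaching ~30% inhibition rerun in singleton concentration-response, top 50 uM. Phosphatase activity measured after 0.5 h by fluorescence with mobility-shift separation, relative to DMSO.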
# [3] = biological target: Tyrosine-protein phosphatase non-receptor type 13 (Homo sapiens) (UniProt Q12923); experiment: NVS_ENZ_hPTPN13: NovaScreen (NVS) Enzymatic Assay for human Protein Tyrosine Phosphatase Non-receptor Type 13 (PTPN13) (AID 2283205)
# Chain of Tyrosine-protein phosphatase non-receptor type 13 (Homo sapiens) (Q12923 whole entry, looked up): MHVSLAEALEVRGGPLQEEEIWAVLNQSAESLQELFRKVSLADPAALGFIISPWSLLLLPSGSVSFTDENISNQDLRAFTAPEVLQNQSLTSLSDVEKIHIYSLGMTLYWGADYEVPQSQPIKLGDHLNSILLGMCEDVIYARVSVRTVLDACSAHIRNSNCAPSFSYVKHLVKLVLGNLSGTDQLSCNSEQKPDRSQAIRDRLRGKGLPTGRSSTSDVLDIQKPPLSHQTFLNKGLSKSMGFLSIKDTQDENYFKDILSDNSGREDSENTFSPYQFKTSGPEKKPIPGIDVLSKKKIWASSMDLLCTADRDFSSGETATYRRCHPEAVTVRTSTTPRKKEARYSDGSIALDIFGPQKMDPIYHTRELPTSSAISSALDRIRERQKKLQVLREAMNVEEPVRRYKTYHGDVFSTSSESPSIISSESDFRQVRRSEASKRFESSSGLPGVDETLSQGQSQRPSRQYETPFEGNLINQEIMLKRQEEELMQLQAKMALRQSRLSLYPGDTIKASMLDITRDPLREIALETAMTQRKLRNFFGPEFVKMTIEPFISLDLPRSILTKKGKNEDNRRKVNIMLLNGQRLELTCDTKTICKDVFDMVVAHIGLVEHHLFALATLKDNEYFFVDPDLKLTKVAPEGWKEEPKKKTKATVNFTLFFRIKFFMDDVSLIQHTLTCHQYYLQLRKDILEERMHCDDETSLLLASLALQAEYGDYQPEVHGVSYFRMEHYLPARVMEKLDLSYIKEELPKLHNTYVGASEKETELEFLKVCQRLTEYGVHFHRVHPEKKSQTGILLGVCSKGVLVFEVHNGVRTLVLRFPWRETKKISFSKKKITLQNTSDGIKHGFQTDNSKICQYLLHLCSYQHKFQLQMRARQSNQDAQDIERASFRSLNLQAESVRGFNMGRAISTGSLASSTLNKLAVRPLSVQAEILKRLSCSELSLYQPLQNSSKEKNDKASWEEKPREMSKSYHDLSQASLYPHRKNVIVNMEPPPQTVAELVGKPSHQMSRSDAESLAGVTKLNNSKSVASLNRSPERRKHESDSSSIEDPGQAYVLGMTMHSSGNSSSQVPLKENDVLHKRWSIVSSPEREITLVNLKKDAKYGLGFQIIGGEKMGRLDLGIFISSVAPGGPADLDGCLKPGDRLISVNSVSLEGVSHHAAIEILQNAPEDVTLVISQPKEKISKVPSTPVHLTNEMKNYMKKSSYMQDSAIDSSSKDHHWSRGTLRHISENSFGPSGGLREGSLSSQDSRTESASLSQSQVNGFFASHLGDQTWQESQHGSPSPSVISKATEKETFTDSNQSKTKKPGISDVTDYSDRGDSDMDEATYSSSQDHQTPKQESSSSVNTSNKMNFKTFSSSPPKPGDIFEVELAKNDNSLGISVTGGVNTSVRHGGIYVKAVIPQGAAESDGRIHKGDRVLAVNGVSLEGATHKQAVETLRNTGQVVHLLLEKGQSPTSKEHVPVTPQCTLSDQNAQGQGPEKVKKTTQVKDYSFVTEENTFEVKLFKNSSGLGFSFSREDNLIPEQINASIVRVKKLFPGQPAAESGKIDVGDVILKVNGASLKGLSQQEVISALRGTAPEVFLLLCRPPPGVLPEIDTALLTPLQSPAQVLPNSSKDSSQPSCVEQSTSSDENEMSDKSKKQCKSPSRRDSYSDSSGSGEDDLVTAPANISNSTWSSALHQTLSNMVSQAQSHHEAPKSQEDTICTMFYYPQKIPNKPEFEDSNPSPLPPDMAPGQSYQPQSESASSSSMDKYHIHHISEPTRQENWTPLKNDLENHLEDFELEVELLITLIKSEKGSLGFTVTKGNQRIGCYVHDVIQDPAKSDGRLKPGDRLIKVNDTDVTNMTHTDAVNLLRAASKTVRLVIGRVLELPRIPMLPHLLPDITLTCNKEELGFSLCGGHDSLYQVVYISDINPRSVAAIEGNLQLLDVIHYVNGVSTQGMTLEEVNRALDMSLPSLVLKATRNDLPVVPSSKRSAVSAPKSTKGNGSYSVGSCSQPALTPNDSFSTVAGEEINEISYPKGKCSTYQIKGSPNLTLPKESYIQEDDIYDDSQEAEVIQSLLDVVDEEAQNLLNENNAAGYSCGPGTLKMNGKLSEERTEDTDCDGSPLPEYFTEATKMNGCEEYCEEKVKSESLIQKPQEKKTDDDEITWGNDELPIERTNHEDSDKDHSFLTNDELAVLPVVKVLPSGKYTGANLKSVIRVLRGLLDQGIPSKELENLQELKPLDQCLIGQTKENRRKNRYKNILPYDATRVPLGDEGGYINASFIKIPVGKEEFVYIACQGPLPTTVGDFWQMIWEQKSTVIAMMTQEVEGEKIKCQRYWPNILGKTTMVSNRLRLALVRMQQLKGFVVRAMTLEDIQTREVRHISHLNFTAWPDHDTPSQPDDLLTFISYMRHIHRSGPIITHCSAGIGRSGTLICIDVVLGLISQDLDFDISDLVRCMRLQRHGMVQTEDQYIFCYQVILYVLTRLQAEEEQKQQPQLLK
# How it was run: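 Screened first at a single 25 uM in duplicate; compounds passing the threshold (e.g. 30% inhibition) were rerun in concentration series, top 50 uM. Recombinant enzyme, fluorescent substrate, mobility-shift separation, 0.5 h read. Data fitted as inhibition relative to DMSO.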
# [4] = biological target: Tyrosine-protein phosphatase non-receptor type 14 (Homo sapiens) (UniProt Q15678); experiment: NVS_ENZ_hPTPN14: NovaScreen (NVS) Enzymatic Assay for human Protein Tyrosine Phosphatase Non-receptor Type 14 (PTPN14) (AID 2283206)
# How it was run: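 Fluorescent substrate turnover by recombinant human PTPN14 was measured 0.5 h after compound addition, with substrate and product separated by mobility shift. Single-point screening at 25 uM, then concentration-response up to 50 uM for chemicals meeting threshold (e.g., 30% inhibition).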
# [5] = biological target: human Protein Tyrosine Phosphatase Receptor Type M (PTPRM), PTPRM (gene 5797) (UniProt P28827); experiment: NVS_ENZ_hPTPRM: NovaScreen (NVS) Enzymatic Assay for human Protein Tyrosine Phosphatase Receptor Type M (PTPRM) (AID 2283215)
# Chain of human Protein Tyrosine Phosphatase Receptor Type M (PTPRM), PTPRM (gene 5797) (P28827 whole entry, looked up): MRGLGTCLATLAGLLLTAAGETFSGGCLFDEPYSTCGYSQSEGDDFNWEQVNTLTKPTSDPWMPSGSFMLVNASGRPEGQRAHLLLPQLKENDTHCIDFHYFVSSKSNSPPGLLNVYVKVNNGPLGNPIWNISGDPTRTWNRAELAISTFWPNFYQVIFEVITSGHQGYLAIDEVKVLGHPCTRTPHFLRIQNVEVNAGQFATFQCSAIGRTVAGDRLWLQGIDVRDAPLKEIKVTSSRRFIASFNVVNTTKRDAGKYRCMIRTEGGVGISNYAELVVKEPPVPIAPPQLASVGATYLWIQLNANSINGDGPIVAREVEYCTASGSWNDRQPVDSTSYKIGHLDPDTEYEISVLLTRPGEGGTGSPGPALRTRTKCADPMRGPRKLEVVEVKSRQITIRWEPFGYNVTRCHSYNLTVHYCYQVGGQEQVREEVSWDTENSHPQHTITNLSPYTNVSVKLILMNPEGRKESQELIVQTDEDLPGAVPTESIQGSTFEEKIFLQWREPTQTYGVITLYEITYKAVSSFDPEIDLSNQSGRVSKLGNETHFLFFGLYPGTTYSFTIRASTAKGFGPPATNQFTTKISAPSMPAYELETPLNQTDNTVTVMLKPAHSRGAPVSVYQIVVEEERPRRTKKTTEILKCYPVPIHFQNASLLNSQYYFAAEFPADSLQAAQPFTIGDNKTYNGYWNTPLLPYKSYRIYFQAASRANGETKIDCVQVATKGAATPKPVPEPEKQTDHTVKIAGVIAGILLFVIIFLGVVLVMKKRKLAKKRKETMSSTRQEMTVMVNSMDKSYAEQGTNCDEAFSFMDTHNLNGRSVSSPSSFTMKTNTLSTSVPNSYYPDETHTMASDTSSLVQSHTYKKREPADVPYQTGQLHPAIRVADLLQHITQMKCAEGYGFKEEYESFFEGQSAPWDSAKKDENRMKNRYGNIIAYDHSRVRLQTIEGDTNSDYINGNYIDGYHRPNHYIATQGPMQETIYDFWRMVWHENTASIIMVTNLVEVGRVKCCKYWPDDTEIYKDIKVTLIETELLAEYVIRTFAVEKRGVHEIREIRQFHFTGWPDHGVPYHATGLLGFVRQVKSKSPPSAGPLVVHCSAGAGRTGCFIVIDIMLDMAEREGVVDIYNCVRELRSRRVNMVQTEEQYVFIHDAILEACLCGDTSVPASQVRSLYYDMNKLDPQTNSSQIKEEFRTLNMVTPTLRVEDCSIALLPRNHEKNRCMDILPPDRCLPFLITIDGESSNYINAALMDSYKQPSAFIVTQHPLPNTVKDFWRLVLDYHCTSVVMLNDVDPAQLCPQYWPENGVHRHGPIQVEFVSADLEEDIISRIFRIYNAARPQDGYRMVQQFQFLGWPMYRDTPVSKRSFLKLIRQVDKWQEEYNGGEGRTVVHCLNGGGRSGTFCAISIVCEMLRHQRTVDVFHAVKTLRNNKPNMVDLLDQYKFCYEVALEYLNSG
# How it was run: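 Read-out is fluorescence after electrophoretic separation of substrate and product, taken 1.33 h post-dosing with recombinant enzyme. Compounds screened at 25 uM in duplicate, then concentration series for actives; activity as signal loss relative to DMSO.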
# [6] = biological target: human Sirtuin 2 (SIRT2), SIRT2 (gene 22933) (UniProt Q8IXJ6); experiment: NVS_ENZ_hSIRT2: NovaScreen (NVS) Enzymatic Assay for human Sirtuin 2 (SIRT2) (AID 2283217)
# How it was run: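 Single-point duplicate screen at 25 uM, then concentration-response (max 50 uM) for chemicals passing threshold. Enzyme activity of recombinant human SIRT2 measured after 1 hr by fluorescence with mobility-shift separation of product; DMSO baseline.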
# [7] = biological target: human Sirtuin 1 (SIRT1), SIRT1 (gene 23411) (UniProt Q96EB6); experiment: NVS_ENZ_hSIRT1: NovaScreen (NVS) Enzymatic Assay for human Sirtuin 1 (SIRT1) (AID 2283219)
# How it was run: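 Cell-free recombinant SIRT1 with a fluorescent substrate; substrate and product separated by electrophoretic mobility shift and read by fluorescence intensity, 1 h after dosing. Primary screen at 25 uM in duplicate; hits re-run in concentration-response up to 50 uM, relative to DMSO.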
# [8] = biological target: human Phosphoinositide 3-kinase alpha (PI3Ka), PIK3CA (gene 5290) (UniProt P42336); experiment: NVS_ENZ_hPI3Ka: NovaScreen (NVS) Enzymatic Assay for human Phosphoinositide 3-kinase alpha (PI3Ka) (AID 2283196)
# Chain of human Phosphoinositide 3-kinase alpha (PI3Ka), PIK3CA (gene 5290) (P42336 whole entry, looked up): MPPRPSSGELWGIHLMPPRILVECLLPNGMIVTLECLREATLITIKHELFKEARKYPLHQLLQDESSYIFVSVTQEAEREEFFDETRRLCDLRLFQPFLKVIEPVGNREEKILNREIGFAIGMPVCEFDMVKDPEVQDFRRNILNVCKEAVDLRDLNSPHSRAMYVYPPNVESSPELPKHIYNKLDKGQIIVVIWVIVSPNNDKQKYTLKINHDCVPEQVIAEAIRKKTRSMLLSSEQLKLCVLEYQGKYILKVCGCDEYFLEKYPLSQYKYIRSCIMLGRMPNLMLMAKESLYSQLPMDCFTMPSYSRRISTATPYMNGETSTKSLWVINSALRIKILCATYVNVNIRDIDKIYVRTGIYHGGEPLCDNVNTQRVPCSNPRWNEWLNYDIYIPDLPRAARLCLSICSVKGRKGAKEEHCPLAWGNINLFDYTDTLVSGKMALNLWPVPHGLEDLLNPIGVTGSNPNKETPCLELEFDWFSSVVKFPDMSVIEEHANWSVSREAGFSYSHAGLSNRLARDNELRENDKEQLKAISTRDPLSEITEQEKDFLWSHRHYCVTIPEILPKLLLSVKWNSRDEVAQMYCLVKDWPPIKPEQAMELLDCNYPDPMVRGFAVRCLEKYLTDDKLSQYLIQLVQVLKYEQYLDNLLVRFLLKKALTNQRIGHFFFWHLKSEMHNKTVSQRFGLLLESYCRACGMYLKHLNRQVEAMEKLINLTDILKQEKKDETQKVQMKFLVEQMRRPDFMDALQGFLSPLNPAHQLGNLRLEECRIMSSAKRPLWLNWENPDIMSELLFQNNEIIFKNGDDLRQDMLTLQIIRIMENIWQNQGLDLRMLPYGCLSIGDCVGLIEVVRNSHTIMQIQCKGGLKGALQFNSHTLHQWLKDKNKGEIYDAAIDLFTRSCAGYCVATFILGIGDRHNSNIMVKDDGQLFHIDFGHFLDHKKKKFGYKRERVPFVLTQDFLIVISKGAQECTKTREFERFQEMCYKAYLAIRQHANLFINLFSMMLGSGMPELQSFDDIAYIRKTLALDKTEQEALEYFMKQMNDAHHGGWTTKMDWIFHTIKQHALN
# How it was run: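 Chemicals were first screened at 25 uM in duplicate, then hits were run as concentration series up to 50 uM. Enzyme activity was measured by fluorescence after mobility-shift separation, with loss of signal relative to DMSO taken as activity.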
# [9] = biological target: human Protein Tyrosine Phosphatase Receptor Type F (PTPRF), PTPRF (gene 5792) (UniProt P10586); experiment: NVS_ENZ_hPTPRF: NovaScreen (NVS) Enzymatic Assay for human Protein Tyrosine Phosphatase Receptor Type F (PTPRF) (AID 2283213)
# How it was run: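 Cell-free fluorescence enzyme assay with recombinant protein and substrate; product separated by electrophoretic mobility shift. Read 1 h after dosing, single 25 uM duplicate screen, then concentration-response up to 50 uM; loss of signal vs DMSO.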
# [10] = biological target: human Protein Tyrosine Phosphatase Non-receptor Type 6 (PTPN6), PTPN6 (gene 5777) (UniProt P29350); experiment: NVS_ENZ_hPTPN6: NovaScreen (NVS) Enzymatic Assay for human Protein Tyrosine Phosphatase Non-receptor Type 6 (PTPN6) (AID 2283210)
# How it was run: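 Recombinant human PTPN6 from SF9 cells, enzyme activity followed by fluorescence after mobility-shift separation of substrate and product at 1.33 h. Chemicals first tested at a single 25 uM in duplicate, then confirmed across concentration series; loss of signal relative to DMSO.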
smiles,measurement,setting,value
O=C(c1ccc(OCCN2CCCCC2)cc1)c1c(-c2ccc(O)cc2)sc2cc(O)ccc12,AC50,[1],5.48 µM (active)
same,AC50,[2],28 µM (active)
same,AC50,[3],30.9 µM (active)
same,outcome,[4],inactive
same,AC50,[5],37.9 µM (active)
same,outcome,[6],inactive
same,AC50,[7],17.8 µM (active)
CC/C(=C(\c1ccccc1)c1ccc(OCCN(C)C)cc1)c1ccccc1,AC50,[8],16.1 µM (active)
same,AC50,[3],12.1 µM (active)
same,outcome,[4],inactive
same,outcome,[9],inactive
same,AC50,[5],13.9 µM (active)
N#CCCCC(C#N)CCC#N (centres undefined),outcome,[8],inactive
C=CC(=O)OCCCCCC,outcome,[8],inactive
O=C1OC2(c3ccc(O)cc3Oc3cc(O)ccc32)c2ccccc21,outcome,[8],inactive
CC(CO)c1ccccc1 (centres undefined),outcome,[8],inactive
S=c1[nH][nH]c(=S)s1,outcome,[8],inactive
CCCCCCOC(C)=O,outcome,[8],inactive
CCCCOCCOCCO,outcome,[10],inactive
CC(C)Cc1ccccc1,outcome,[8],inactive
C=CC(=O)OCC(CO)(COC(=O)C=C)COC(=O)C=C,outcome,[8],inactive
C[C@]12CC[C@@H]3c4ccc(O)cc4CC[C@H]3[C@@H]1CC[C@@H]2O,outcome,[5],inactive
CCOC(=O)C(=O)OCC,outcome,[8],inactive
Cc1ccc(C(C)(C)O)cc1,AC50,[8],25 µM (active)
